Assay outcomes from PubChem.
Sampled rows, rich in hits. Any-hit rate of the full collection: about 1.5%.
MbtI inh: blocks the Mycobacterium tuberculosis siderophore enzyme MbtI; purified MbtI enzyme, fluorescence intensity read-out; inhibition, % (test concentration not listed); AID 493033; 0.89% of 100,000 active; P9WFX0; in the data active means inhibition mostly above about 56%, no sharp cut-off; inactive means mostly below about 77%
MenB inh: inhibitors of Mycobacterium tuberculosis MenB enzyme; inhibition, % (concentration not given with the values); AID 540299; P9WNP5; MenB enzyme assay, absorbance read-out; 0.43% of 100,000 active; in the data active means inhibition above about 21%, passing the limit was not always enough
Target sequence (P9WNP5 whole entry, looked up): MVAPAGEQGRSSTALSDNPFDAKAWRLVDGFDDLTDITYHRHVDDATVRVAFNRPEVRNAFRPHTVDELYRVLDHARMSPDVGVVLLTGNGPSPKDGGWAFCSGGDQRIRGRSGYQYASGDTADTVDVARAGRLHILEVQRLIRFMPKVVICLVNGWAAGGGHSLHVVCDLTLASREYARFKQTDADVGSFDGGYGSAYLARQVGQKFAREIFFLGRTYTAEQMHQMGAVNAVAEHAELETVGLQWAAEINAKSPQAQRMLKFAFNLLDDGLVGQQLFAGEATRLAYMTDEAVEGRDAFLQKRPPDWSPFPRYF
PV pol inh: inhibitors of poliovirus RNA polymerase binding and polymerization. poliovirus polymerase elongation, fluorescence polarization; stronger effect = lower value. % elongation, % (compound at 16.7 µg/mL). 0.66% of 150,000 active. AID 588519; in the data active means % elongation below about 90%
AID504770: growth inhibitors of E. coli YBA685 in a screen for V. cholerae RctB (chromosome II replication) inhibitors | 0.27% of 130,000 active | E. coli YBA685 rctB-dependent plasmid, OD600 growth, 3 h; stronger effect = lower value | z-score (test concentration not listed); in the data active means z-score below about -2, passing the limit was not always enough
Active calls of the source: *; i = inactive; / = no result given; ! = not confirmed by another sample.

SMILES	MbtI inh	MenB inh	PV pol inh	AID504770
c1ccc2c(c1)COC1(CCCCC1)N2	0.6	38.1*	102.0	1.15
O=C(Nc1cccc(F)c1)[C@H](CSCc1ccccc1)N1Cc2ccccc2C1=O	/	/	84.0*	/
COC(=O)CSc1ncc(C#N)c(N)n1	34.0	16.6	102.0	1.5
Cc1cccc(Cl)c1-n1sc(=O)n(CC2CC2)c1=O	72.1*	-5.6	96.0	-1.55
CC(C)CNCCCN1CCOCC1	-0.3	36.3*	101.0	0.55
Cc1ccc(C)n1-c1n[nH]c(=S)s1	54.8	-25.8	99.0	-1.75
COc1ccc(C2Sc3ccccc3N2S(C)(=O)=O)cc1 (stereo not given)	/	-5.7	103.0	0.35
Cc1ccc(/C=C2/NC(=O)N(Cc3ccc(Br)cc3)C2=O)o1	62.6	-26.1	102.0	1.95
CC1(C)Cc2c(C#N)c(N)sc(=S)c2CO1	36.6	-32.2	99.0	0.1
Clc1ccc2nc(N3CCCC3)nc(-c3ccccc3)c2c1	4.5	-10.7	100.0	-0.15
N#Cc1c(N2C(=O)C3C4C=CC(C4)C3C2=O)sc2c1CCCC2 (stereo not given)	-14.7	-40.5	103.0	-0.75
O=C1/C(=C\C=C\c2ccco2)SC(=S)N1NS(=O)(=O)c1ccccc1	40.9	-118.9	/	0.2
Cc1sc2nc(CCl)[nH]c(=O)c2c1C	0.0	/	98.0	-0.5
CC(=O)N(c1ccc(Cl)cc1)C1C=CS(=O)(=O)C1 (stereo not given)	/	/	/	-2.5*
CCCCn1c(=S)[nH]c2sc3c(c2c1=O)CCCC3	1.9	-46.5	100.0	-0.15
CCOC(=O)C(C#N)=C1C2CC3CC(C2)CC1C3	/	/	/	-0.15
Cc1cc(C)c(C(=O)O)c(Cl)n1	0.3	-25.6	80.0*	1.55
CCc1ccc(S(=O)(=O)c2nnn3c2nc(NCc2ccccc2)c2cc(Cl)ccc23)cc1	/	/	104.0	/
CCOc1cc(CNc2ccc(O)cc2)ccc1OCc1ccc(Cl)cc1	/	/	80.0*	/
O=C(Cn1c(=S)[nH]c2ccccc21)c1ccc(-c2ccccc2)cc1	/	-13.4	103.0	1.9
O=C(O)C(C(=O)/C=C/c1ccccc1)=C1SCS1	88.8*	-76.4	106.0	-1
Cc1ccc(Cl)cc1NC(=O)c1oc2c(c1C)-c1[nH]ncc1CC2	/	/	78.0*	/
CCn1c(SCC(=O)OCc2c(C(=O)OC)sc(N)c2C(=O)OC)nnc1-c1cccs1	14.1	8.8	105.0	2
Cc1ccccc1NC(=O)COC(=O)c1cccc2ccccc12	i	/	99.0	0.1
CCCc1n[nH]c(=S)s1	89.0*	-5.1	87.0*	-0.3
SMILES	MbtI inh	MenB inh	PV pol inh	AID504770
CCN(CC)S(=O)(=O)c1ccc2c(c1)CCCN2C(=O)OC	-15.2	-16.2	104.0	1.05
Cc1occc1-c1nnc2sc(-c3cccc(F)c3)nn12	95.2*	-72.7	103.0	0.15
Cc1ccccc1OCC(=O)OCC(=O)Nc1cccc(Br)c1	-8.6	/	101.0	0.1
C=CCn1c(NC)nc2c1c(=O)[nH]c(=O)n2C	1.2	-29.7	104.0	2.2
COc1ccc(NS(=O)(=O)c2ccc3oc(SC/C(O)=C(\C#N)c4nc5ccccc5s4)nc3c2)cc1	42.4	-24.2	106.0	-0.85
C=CCOn1c(=O)c(-c2ccc(OC)c(OC)c2)[n+]([O-])c2ccccc21	77.9*	-43.3	93.0	-0.5
Cc1nc(-c2c[nH]c3ccccc23)c(C)s1	/	-15.1	73.0*	-1.05
Cc1ccc(S(=O)(=O)N(CC(=O)O)C2CCCCCC2)cc1	-8.0	-14.2	96.0	-0.5
N#Cc1c(N(C(=O)/C=C/c2ccco2)C(=O)/C=C/c2ccco2)oc(-c2ccco2)c1-c1ccco1	4.4	-15.7	89.0*	0.85
CCN(CC)C(=O)c1cc(-c2ccccc2)on1	7.2	33.8*	102.0	0
CCOC(=O)c1c(NC(=O)CSc2nc(-c3ccc(OC)cc3)cc(C(F)(F)F)n2)sc(C)c1C	/	/	86.0*	/
CC(C)Cn1c(SCc2nnc(-c3cccs3)o2)nc(O)cc1=O	16.8	-165.4	83.0*	-1.15
COc1ccc2c(C)cc(SCc3nc4ccccc4c(=O)n3CC#N)nc2c1	13.6	-17.9	116.0	-0.35
COC(=O)c1c(-c2cccs2)csc1NC(=O)c1ccc(C(C)(C)C)cc1	/	/	77.0*	/
Cc1sc2nc(CSC(C)C(=O)N=c3sc4ccccc4n3C)[nH]c(=O)c2c1C (stereo not given)	6.2	13.1	104.0	-1.05
CC(C)(C)N(N)C(=S)NCc1ccc(F)cc1	90.0*	-23.2	86.0*	-0.85
Oc1ccc(O)cc1	96.9*	3.3	99.0	-0.2
O=C(COc1ccc2c(c1)OCO2)Nc1cc(Cl)cc(Cl)c1	-10.7	-68.6	102.0	-0.15
CC(=O)N(C(C)=O)S(=O)(=O)c1ccc(N=NN(C)C)cc1	/	-16.8	102.0	-1.55
CCN(C(=O)CSc1nc2ccncc2[nH]1)c1cccc(C)c1	/	/	/	-0.05
COc1ccc(OCC(=O)Sc2ccc(Cl)cc2)cc1	/	-20.1	81.0*	-0.2
CC(C)C(=O)NCc1n[nH]c(=O)c2ccccc12	0.4	-30.4	104.0	-0.75
COc1ccc(/C=C2/C(=O)N(C)c3ccccc32)cc1	17.1	-63.6	100.0	0.25
Cc1oc(-n2c(C)ccc2C)c(C#N)c1C(C)O (stereo not given)	-2.5	-21.7	109.0	-0.2
S=C(S)N1CCCCC1	/	/	/	-5.15*
SMILES	MbtI inh	MenB inh	PV pol inh	AID504770
Oc1ccc(C(=S)N2CCN(c3cccc(Cl)c3)CC2)cc1	59.2*	-40.1	102.0	1.35
c1ccc(-c2noc(-c3ccccc3)n2)cc1	-0.3	/	/	1.3
CNC(=O)CSc1nnc(-c2ccccc2OC)n1CCc1ccccc1	-8.1	-12.6	106.0	0.8
CCn1c(CCC(=O)O)nc2cc(S(N)(=O)=O)ccc21	91.7	-65.1	64.0*	-2
COC(=O)c1c(NC(=O)CSc2nc(-c3ccco3)cc(C(F)(F)F)n2)sc2c1CCCC2	56.8*	-5.0	99.0	0.1
CC1(C)CC(NC(=O)CCCC(=O)O)CC(C)(C)N1	-19.4	-6.4	102.0	-0.2
CC1CCCC(C)N1Cn1nc2sc3ccccc3n2c1=S (stereo not given)	97.6*	3.6	99.0	-0.45
CC(C)c1ccc(C(=O)Nc2ccccc2N2CCN(C)CC2)c(C(C)C)c1	7.0	-25.9	101.0	-0.4
COc1cc2c(cc1OC)CN(c1ccc3ccccc3n1)CC2	-27.1	-4.7	89.0*	-0.15
Cc1ccc(Nc2nn(CN3CCOCC3)c(=S)s2)cc1	89.7*	-36.6	102.0	-1
COc1cc(OC)c(OC)cc1CN1CCN(c2cccc(C)c2C)CC1	-0.6	4.1	96.0	-0.3
OCCN1CCN(C2CCN(C3CCCCCC3)CC2)CC1	0.6	/	/	1.05
Cc1ccccc1N1C(=O)Cc2ccccc2C1=O	-5.9	8.3	48.0*	0.1
COC(=O)c1ccc(NC(=O)C(C)Sc2nc3c(c(=O)[nH]2)CCCC3)cc1 (stereo not given)	81.3*	-6.1	102.0	-0.6
